Results reported in ChEMBL document CHEMBL4513216, “Probing the Open Global Health Chemical Diversity Library for Multistage-Active Starting Points for Next-Generation Antimalarials” (ACS Infect Dis, 2020).
Screen size: about 69,000 compounds; about 8,600 (12%) showed an effect of 50% or more. Only a selection was taken, and strong results are over-represented in it overall.

Tested on: Plasmodium berghei
Test: Screen against P. berghei liver stage (PbLuc), transformed with Luciferase, at 10uM
Assay type: functional, HepG2
Details: tested at 10 uM

Row | Compound | INHIBITION [%]
1 | N#Cc1ccc(CS(=O)(=O)NC(=O)COc2ccc3c(c2)CCC3)cc1 | -57.66
2 | CC(=O)NCCCNC(=O)N(C)C(C)Cc1ccc(Cl)cc1 (stereo not drawn) | -6.99
3 | Cc1cc(NCCc2nc(C)c[nH]2)nc(-c2ccccc2O)n1 | 43.6
4 | Cc1ccc(C2CSCCN2C(=O)c2cccnc2)cc1 (stereo not drawn) | -39.8
5 | CCN(CC)c1ncc(S(=O)(=O)c2cccc(C)c2)c(N)n1 | 17.7
6 | O=C(O)C1(n2ccc(-c3ccco3)n2)CCN(Cc2cccs2)CC1 | 43.4
7 | Cc1nc(CNc2nc3c(s2)c(C)nn3C)cs1 | 40.8
8 | CS(=O)(=O)NCC(Cc1cccc(F)c1)N1CCNC1=O (stereo not drawn) | 15.7
9 | CN(C)c1ccc(NC(=O)C2CN(Cc3ccccc3)CCO2)cn1 (stereo not drawn) | 52.6
10 | CN(Cc1ccco1)C[C@H]1OC[C@@H]2CCN(Cc3ccncc3)C[C@@H]21 | -46.8
11 | CC(=O)N1N=C(COc2ccc3c(c2)OCO3)OC1c1ccc(C)cc1 (stereo not drawn) | -51.1
12 | CC(C)(C)c1n[nH]c(C2CN(Cc3nnc(C4CC4)o3)CCO2)n1 (stereo not drawn) | -3.2
13 | Cc1ccc(N2CCN(CC3CC3)C3(CCN(C(C)C)CC3)C2=O)cn1 | 27.5
14 | CCOC(=O)CCNC(=O)N1CCCC(CNC(=O)c2ccco2)C1 (stereo not drawn) | 15.7
15 | O=C(NCC1CC1)C1=NOC2(CCN(S(=O)(=O)Cc3ccccc3)C2)C1 (stereo not drawn) | 22.5
16 | O=C(c1ccc2nncn2c1)N1CCCCC1Cn1cccn1 (stereo not drawn) | 54.4
17 | COc1ccc(C2=NOC(C(=O)N3CCCc4ccccc43)C2)cc1 (stereo not drawn) | -20.6
18 | O=C(C1CCOCC1)N1CCOC(CC2CCCCC2)C1 (stereo not drawn) | 54.8
19 | CCS(=O)(=O)N1CCC2(CCN(Cc3cccc(OC)c3)CC2)CC1 | 34.6
20 | Cc1cc(C(=O)NC2CCC3(CCC(=O)N3CC3CC3)CC2)no1 (stereo not drawn) | -1.12
21 | COc1c(CNCc2ccnc(N3CCCCC3)c2)c(C)nn1C | 87.3
22 | CCNC(=O)N1CCC(NC(=O)NCCc2cccc(C)c2)C1 (stereo not drawn) | 77.7

Row | Compound | INHIBITION [%]
23 | Cc1nc(CN2C(=O)CCC23CCN(Cc2ccccn2)CC3)cs1 | 19.4
24 | COCCNC(=O)[C@@H]1CN(c2ncccn2)C[C@H]2OCC[C@H]21 | 43.9
25 | CCC(CNc1ncnc2oc(C)nc12)Cc1ccccc1 (stereo not drawn) | 59.5
26 | Cc1cccc(C(C(=O)N(C)CCc2cn[nH]c2)N(C)C)c1 (stereo not drawn) | 42.6
27 | CS(=O)(=O)c1ccc(CNc2nccc(C(F)(F)F)n2)cc1 | -33.9
28 | CNC(=O)C1CN(c2ccnc(C)n2)CCN(C2CCOCC2)C1 (stereo not drawn) | 23
29 | Cc1nc(N2CCN(C(=O)c3ccccn3)CC2)c2c(n1)c(C)nn2C | 12.6
30 | CC(NC(=O)Nc1ccc(-n2cncn2)cc1)C(=O)NC(C)(C)C (stereo not drawn) | 41.4
31 | O=C(c1ccc[nH]1)N1C[C@@H]2CC[C@H]1CN(c1ncccn1)C2 | -16.5
32 | CN1C(=O)CC(c2cnn(C)c2)C12CCN(C(=O)c1ccc[nH]1)CC2 (stereo not drawn) | 37.8
33 | Cn1cc(CCC(=O)N2C[C@H]3CC[C@@H](C2)N(Cc2ccccn2)C3)cn1 | 6.11
34 | O=C1CCOC[C@]2(CN(Cc3ccccc3)C[C@H]2c2cccnc2)N1 | 20.6
35 | O=C(CN1CCCC1=O)N1CCC(O)(Cn2ccc3ccncc32)CC1 | 7.52
36 | COc1ncnc(N)c1CNCCc1ccccc1 | 75.4
37 | Cc1noc(C)c1-c1ccc(C2CCCN2C(=O)c2ccncn2)nc1 (stereo not drawn) | 61.7
38 | CN(Cc1cccs1)C(=O)c1ccc(=O)n(C)c1 | 53.3
39 | Cc1noc(C)c1-c1ccnc(C2CCN(C3CCOCC3)CC2)c1 | 24.4
40 | CC(C)COC(C)C(=O)NCCNS(C)(=O)=O (stereo not drawn) | 2.29
41 | CCc1nnc(CN2CCCC2Cn2cc(C)cn2)o1 (stereo not drawn) | -29.1
42 | Fc1ccc(C2CCCN2Cc2nc(Cc3ccccc3F)no2)cc1 (stereo not drawn) | 25.8
43 | CC1CN(C(=O)NCc2cccc(C#N)c2)CCN1CC(F)(F)F (stereo not drawn) | 19
44 | COCCN1CCc2ncnc(N(C)C)c2CC1 | 33.5

Row | Compound | INHIBITION [%]
45 | CCCc1ccc(S(=O)(=O)NC2(CC(N)=O)CCC2)cc1 | 51.3
46 | O=C1CC(c2ccncc2)c2c(sc3c2CCCC3)N1 (stereo not drawn) | 20.4
47 | COc1ccc(CN2CCC3(CC2)CCN(c2ncccn2)CC3)cc1 | 67.7
48 | Cc1cccc(CN2CCC3(CCCN(Cc4cnn(C)c4)C3)C2)n1 (stereo not drawn) | 64.7
49 | O=C(NCCc1ccccn1)c1n[nH]c2c1CCC2 | -15.9
50 | COCC(=O)NC1CC2(CCN(CCN(C)C)CC2)c2ccccc21 (stereo not drawn) | 53.9
51 | Fc1cccc(CN2CCN(Cc3cscn3)CC2)c1 | 36.7
52 | O=C(c1cocn1)N1CCC2(CC1)CC(Oc1ccccn1)CO2 (stereo not drawn) | -0.804
53 | CC1CN(CCOc2cccc(C#N)c2)CCN1Cc1nccn1C (stereo not drawn) | -3.2
54 | CCc1ccc(C(=O)NCc2cccc(S(=O)(=O)NC)c2)o1 | -14
55 | CC(=O)NCc1cc2n(n1)CCN(Cc1cc(-c3ccccc3)no1)C2 | 32.2
56 | Cc1cc(C)cc(NC(=O)CC2CN(Cc3ccccc3)CCO2)c1 (stereo not drawn) | -10.9
57 | COc1ccccc1CN(C)C(=O)NCc1c(C)cc(C)[nH]c1=O | -13.3
58 | CN(CCCc1cnn(C)c1)Cc1cc2n(n1)CCCNC2 | 49.4
59 | O=C1NCCN(C(=O)CN2CCOC2=O)C1c1cccc(F)c1 (stereo not drawn) | 32
60 | CCO[C@@H]1CN(S(=O)(=O)c2cn(C)cn2)[C@@H]2CCCO[C@@H]21 | 2.79
61 | NCc1ccc(Oc2cccc(Cl)c2Cl)cc1 | 13.2
62 | CCOC1COC2(CCN(Cc3ccc4c(c3)OCO4)CC2)C1 (stereo not drawn) | 24.9
63 | CN(Cc1nc(CC2CC2)no1)CC1COc2ccccc2O1 (stereo not drawn) | 29.6
64 | Cc1cccc(CN2CCc3ncnc(N4CCCC4)c3CC2)n1 | -27.4
65 | CC(C)c1nc(C2CCCN(C(=O)CCc3cscn3)C2)no1 (stereo not drawn) | -43.5
66 | O=S(=O)(CCO)CCc1ccccc1Cl | 25.2

Row | Compound | INHIBITION [%]
67 | O=C(NCC(F)(F)F)c1ccc(-n2cncn2)nn1 | -17.8
68 | Cc1cc2n(n1)[C@@H](C(F)(F)F)C[C@@H](C1CCN(C(=O)C(C)C)CC1)N2 | -26.2
69 | COCCNC(=O)C1CCCN(c2ccc3nncn3n2)C1 (stereo not drawn) | -21.9
70 | COc1ccc(CN2CCn3cc(CNC(=O)C4CCC4)nc3C2)cc1 | 19.5
71 | CCOCCCC(=O)Nc1cc(C(N)=O)ccc1N1CCCCC1 | 72.1
72 | COc1ncccc1NC(=O)N(C1CC1)C(C)C(C)C (stereo not drawn) | 31.3
73 | COc1ccc(C(CO)NC(=O)Nc2cccc(C(C)=O)c2)cc1 (stereo not drawn) | -6.51
74 | CC(C(=O)Nc1cccc(N2CCCCC2)c1)n1cncn1 (stereo not drawn) | 70.7
75 | CNC(=O)c1ccc(OC)c(NCc2noc(-c3cccs3)n2)c1 | 10
76 | COCCCNc1nccc(-c2c[nH][nH]c2=O)n1 | 15.2
77 | O=C(N[C@@H]1CCN(Cc2cccc3nonc23)C[C@H]1O)c1cccnc1 | 12.9
78 | Cc1cc(NC(=O)N2CCN(C)CC2C)n(CCC#N)n1 (stereo not drawn) | 53.4
79 | O=C(Nc1ccc(Cl)cn1)C1CCCN(CCc2ccccn2)C1 (stereo not drawn) | 48.3
80 | CNS(=O)(=O)c1cc(C(=O)NC2COc3ccccc32)cc(C)c1C (stereo not drawn) | 18.4
81 | Cc1cc(C)c2c(OCC(=O)NCC(O)C(F)(F)F)nn(C)c2n1 (stereo not drawn) | -23.4
82 | CN(C)c1cc(C(=O)N2CCCN(Cc3nccn3C)CC2)ccn1 | 29.2
83 | O=C(NCCc1ccccc1)NCC(O)c1cccc(F)c1 (stereo not drawn) | -27
84 | O=C(CN1C(=O)c2ccccc2CS1(=O)=O)c1ccccc1 | 74.2
85 | O[C@@H]1Cc2ccccc2[C@@H]1Nc1ncccc1F | 18
86 | CC(C)N1CCC2(CCCN(Cc3ccc(F)cc3)C2=O)C1 (stereo not drawn) | 70.4
87 | COCCN1C(=O)CO[C@H]2CN(Cc3ccccc3OC)C[C@H]21 | -17.2
88 | Cc1ccc(C(=O)N2CCC3(CC2)CN(CCN(C)C)C(=O)O3)c(F)c1 | 42.1

Row | Compound | INHIBITION [%]
89 | CC1CCC(NC(=O)CNC2(c3ccc(Br)cc3)CCOCC2)CC1 (stereo not drawn) | 12.8
90 | CCCOc1c(Cl)cc(C(=O)N2CCOC23CCN(C)CC3)cc1Cl | 55.4
91 | CN(C)CC(=O)N1CCc2sc(C(=O)N3CCOCC3)cc21 | 43
92 | COc1cccc(CN2CCC3(CC2)CCN(c2ncc(C)cn2)C3)c1 | 65.9
93 | CC(=O)N1CCc2ncc(CNC(=O)C3CCC3)n2CC1 | 15.4
94 | CCNC(=O)[C@@H]1C[C@H](NC(=O)c2cc(=O)[nH]c3ccc(C)cc23)CN1C | 29.4
95 | O=C(Cn1cc(-c2ccccc2)ncc1=O)Nc1ncc[nH]1 | 81
96 | CCOc1cccc(C(=O)N2CCC3(CC2)[C@H](O)C[C@@H]3OC)c1 | -55.1
97 | CC(C)N1CC(c2ccnc(Nc3nccs3)n2)C1 | 29.49
98 | O=C1NC2(CCN(Cc3nccs3)CC2)CC1c1ccncc1 (stereo not drawn) | 48.9
99 | CC(C(=O)Nc1ncccn1)N1CCc2[nH]nc(C(F)(F)F)c2C1 (stereo not drawn) | -17.9
100 | N#CC1(NC(=O)c2ccc(-c3nc(C4CC4)n[nH]3)cc2)CCSC1 (stereo not drawn) | 22
101 | CCCS(=O)(=O)NC(C)c1cccc(-n2cccn2)c1 (stereo not drawn) | 29.3
102 | Cc1ccc(CN2C[C@@H](OCc3csc(C)n3)[C@H]3COC[C@H]32)s1 | -14.4
103 | CCC(CC)C(O)CNC(=O)Nc1cccc(-c2nccn2C)c1 (stereo not drawn) | 50.8
104 | C1CCC(NCCN2CCOCC2)C1 | 5.41
105 | Cc1ccc(C(O)CNC(=O)NCc2csc(C)n2)cc1 (stereo not drawn) | -34
106 | CN(Cc1ccc(F)c(F)c1)Cc1cc2c(cc1Br)OCCO2 | -30
107 | CS(=O)(=O)N1C[C@H]2CC[C@@H](C1)N(CCC(=O)NCc1ccccc1F)C2 | -7.02
108 | O=C(Cn1c(=O)oc2ccccc21)NCC1(O)CCc2ccccc21 (stereo not drawn) | -27.3
